This note sets out measurements from publication PMC12820563, “FoxP3 forms a head-to-head dimer in vivo and stabilizes its multimerization on adjacent microsatellites”.

The full ranking holds about 16,000 sequences; the median of “rpm ratio (pull-down/input)” is about 0.94, and the highest 2% start at about 1.7. What follows is part of a selection rich in the highest values, with near analogues and random picks from the rest.

The target in this experiment is T1, MBP-FoxP1dN (Mus musculus, UniProt P58462 326-579).
T1 sequence: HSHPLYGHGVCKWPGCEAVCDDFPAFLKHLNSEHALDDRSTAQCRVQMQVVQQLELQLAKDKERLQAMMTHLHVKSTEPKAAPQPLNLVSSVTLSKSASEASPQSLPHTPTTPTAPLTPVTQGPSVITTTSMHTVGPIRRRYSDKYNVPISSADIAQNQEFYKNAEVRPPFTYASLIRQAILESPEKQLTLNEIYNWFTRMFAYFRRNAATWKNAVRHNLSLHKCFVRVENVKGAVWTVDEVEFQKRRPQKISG
Nature of the experiment: PD-seq (MBP pull-down with sequencing); 20 mM Tris-HCl pH 7.5, 100 mM NaCl, 1.5 mM MgCl2, 0.4 uM protein, 0.1 uM dsDNA library, 30 min, room temperature, amylose pull-down; high values mean tight binding. Particulars: protein: recombinant; tags: His6-MBP; chain copies: 2; dsDNA, one strand shown. In short, it runs like this:
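Amylose resin was used to capture complexes formed during 30 min at room temperature in Tris pH 7.5 buffer with NaCl and MgCl2 between 0.4 µM His6-MBP-tagged mouse FoxP3 or FoxP1 fragment lacking the N-terminus, expressed in E. coli, and 0.1 µM Klenow-filled double-stranded degenerate DNA library. After three washes, the DNA was released with proteinase K, barcoded by PCR and sequenced on Illumina. Binding is pooled-replicate reads-per-million enrichment, pull-down over input.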
For “GATGATTGTTCTCCCAGCTGATGAATTGATTGTGTCGAGTAAACAAATTTTCCTAATCTTTCTGTTCAAGCGCCATCTAC”, the binding signal was 1.35 RPM ratio (pull-down/input).

For the sequence “GATGATTGTTCTCCCAGCTGATGAATTTTACACATCGAGTAAACAAATTTTCCTAATCTTTCTGTTCAAGCGCCATCTAC”, the binding signal is 1.11 RPM ratio (pull-down/input).

In the case of “GATGATTGTTCTCCCAGCTGATGAATTGTTATTCTCGAGTAAACAAATTTTCCTAATCTTTCTGTTCAAGCGCCATCTAC”, the binding signal is 2.03 RPM ratio (pull-down/input).

Take “GATGATTGTTCTCCCAGCTGATGAATTTAACGCCTCGAGTAAACAAATTTTCCTAATCTTTCTGTTCAAGCGCCATCTAC”: the binding signal is 0.91 RPM ratio (pull-down/input).

Regarding “GATGATTGTTCTCCCAGCTGATGAATTTATGGGATCGAGTAAACAAATTTTCCTAATCTTTCTGTTCAAGCGCCATCTAC”, the binding signal is 0.919 RPM ratio (pull-down/input).

On to “GATGATTGTTCTCCCAGCTGATGAATTATTAACCTCGAGTAAACAAATTTTCCTAATCTTTCTGTTCAAGCGCCATCTAC”, for which the binding signal is 1.06 RPM ratio (pull-down/input).

“GATGATTGTTCTCCCAGCTGATGAATTGTTATCATCGAGTAAACAAATTTTCCTAATCTTTCTGTTCAAGCGCCATCTAC”: the binding signal is 1.73 RPM ratio (pull-down/input).

Turning to “GATGATTGTTCTCCCAGCTGATGAATTTGTTTTGTCGAGTAAACAAATTTTCCTAATCTTTCTGTTCAAGCGCCATCTAC”, the binding signal is 2.33 RPM ratio (pull-down/input).

Consider “GATGATTGTTCTCCCAGCTGATGAATTGTTTGTGTCGAGTAAACAAATTTTCCTAATCTTTCTGTTCAAGCGCCATCTAC”, for which the binding signal is 2.77 RPM ratio (pull-down/input).

For the sequence “GATGATTGTTCTCCCAGCTGATGAATTTCCTGACTCGAGTAAACAAATTTTCCTAATCTTTCTGTTCAAGCGCCATCTAC”, the binding signal was 0.753 RPM ratio (pull-down/input).

Consider “GATGATTGTTCTCCCAGCTGATGAATTAGCGCACTCGAGTAAACAAATTTTCCTAATCTTTCTGTTCAAGCGCCATCTAC”, for which the binding signal is 0.88 RPM ratio (pull-down/input).

For “GATGATTGTTCTCCCAGCTGATGAATTACCAGGTTCGAGTAAACAAATTTTCCTAATCTTTCTGTTCAAGCGCCATCTAC”, the binding signal was 0.873 RPM ratio (pull-down/input).

As for “GATGATTGTTCTCCCAGCTGATGAATTTCTATAATCGAGTAAACAAATTTTCCTAATCTTTCTGTTCAAGCGCCATCTAC”, the binding signal is 1.1 RPM ratio (pull-down/input).

For “GATGATTGTTCTCCCAGCTGATGAATTTTTTGGTTCGAGTAAACAAATTTTCCTAATCTTTCTGTTCAAGCGCCATCTAC”, the binding signal is 1.01 RPM ratio (pull-down/input).

Take “GATGATTGTTCTCCCAGCTGATGAATTTGCGTTGTCGAGTAAACAAATTTTCCTAATCTTTCTGTTCAAGCGCCATCTAC”: the binding signal is 1.29 RPM ratio (pull-down/input).

For “GATGATTGTTCTCCCAGCTGATGAATTTGGTTAGTCGAGTAAACAAATTTTCCTAATCTTTCTGTTCAAGCGCCATCTAC”, the binding signal is 0.953 RPM ratio (pull-down/input).

Turning to “GATGATTGTTCTCCCAGCTGATGAATTTATCTCCTCGAGTAAACAAATTTTCCTAATCTTTCTGTTCAAGCGCCATCTAC”, the binding signal is 1.08 RPM ratio (pull-down/input).

In the case of “GATGATTGTTCTCCCAGCTGATGAATTTATATTCTCGAGTAAACAAATTTTCCTAATCTTTCTGTTCAAGCGCCATCTAC”, the binding signal is 1.04 RPM ratio (pull-down/input).

Consider “GATGATTGTTCTCCCAGCTGATGAATTGTTCCTGTCGAGTAAACAAATTTTCCTAATCTTTCTGTTCAAGCGCCATCTAC”, for which the binding signal was 0.999 RPM ratio (pull-down/input).

Take “GATGATTGTTCTCCCAGCTGATGAATTTGATTGGTCGAGTAAACAAATTTTCCTAATCTTTCTGTTCAAGCGCCATCTAC”: the binding signal is 0.963 RPM ratio (pull-down/input).

For the sequence “GATGATTGTTCTCCCAGCTGATGAATTGACCATGTCGAGTAAACAAATTTTCCTAATCTTTCTGTTCAAGCGCCATCTAC”, the binding signal is 0.875 RPM ratio (pull-down/input).

As to “GATGATTGTTCTCCCAGCTGATGAATTTGCATGATCGAGTAAACAAATTTTCCTAATCTTTCTGTTCAAGCGCCATCTAC”, the binding signal is 1.05 RPM ratio (pull-down/input).

With “GATGATTGTTCTCCCAGCTGATGAATTTAGTGAATCGAGTAAACAAATTTTCCTAATCTTTCTGTTCAAGCGCCATCTAC”, the binding signal is 0.958 RPM ratio (pull-down/input).

As for “GATGATTGTTCTCCCAGCTGATGAATTTATTGATTCGAGTAAACAAATTTTCCTAATCTTTCTGTTCAAGCGCCATCTAC”, the binding signal is 1.86 RPM ratio (pull-down/input).

For “GATGATTGTTCTCCCAGCTGATGAATTGCTGTTTTCGAGTAAACAAATTTTCCTAATCTTTCTGTTCAAGCGCCATCTAC”, the binding signal was 2.45 RPM ratio (pull-down/input).

With “GATGATTGTTCTCCCAGCTGATGAATTTAGTATTTCGAGTAAACAAATTTTCCTAATCTTTCTGTTCAAGCGCCATCTAC”, the binding signal was 1.24 RPM ratio (pull-down/input).

For the sequence “GATGATTGTTCTCCCAGCTGATGAATTCTGTTGATCGAGTAAACAAATTTTCCTAATCTTTCTGTTCAAGCGCCATCTAC”, the binding signal is 2.26 RPM ratio (pull-down/input).

As to “GATGATTGTTCTCCCAGCTGATGAATTGTAAAAGTCGAGTAAACAAATTTTCCTAATCTTTCTGTTCAAGCGCCATCTAC”, the binding signal was 0.943 RPM ratio (pull-down/input).

For “GATGATTGTTCTCCCAGCTGATGAATTTTCGCGATCGAGTAAACAAATTTTCCTAATCTTTCTGTTCAAGCGCCATCTAC”, the binding signal was 0.884 RPM ratio (pull-down/input).

For “GATGATTGTTCTCCCAGCTGATGAATTTTTCGGATCGAGTAAACAAATTTTCCTAATCTTTCTGTTCAAGCGCCATCTAC”, the binding signal is 0.904 RPM ratio (pull-down/input).

“GATGATTGTTCTCCCAGCTGATGAATTGCCCCCATCGAGTAAACAAATTTTCCTAATCTTTCTGTTCAAGCGCCATCTAC”: the binding signal is 0.972 RPM ratio (pull-down/input).

Turning to “GATGATTGTTCTCCCAGCTGATGAATTCTGAACATCGAGTAAACAAATTTTCCTAATCTTTCTGTTCAAGCGCCATCTAC”, the binding signal is 0.898 RPM ratio (pull-down/input).

Take “GATGATTGTTCTCCCAGCTGATGAATTGCGAATATCGAGTAAACAAATTTTCCTAATCTTTCTGTTCAAGCGCCATCTAC”: the binding signal was 1.17 RPM ratio (pull-down/input).

As for “GATGATTGTTCTCCCAGCTGATGAATTTATTACGTCGAGTAAACAAATTTTCCTAATCTTTCTGTTCAAGCGCCATCTAC”, the binding signal is 1.11 RPM ratio (pull-down/input).
